Experimental data: the supplement of paper PMC11060735
Where “and” joins values, the source holds several entries; their conditions need not be identical. Equal entries are not always repeated. Structures can show the parent of a compound that is named as a salt. ± gives the standard deviation of the averaged measurements. Whole data set: some 1,800 compounds, median “GFP- (p16Ink4a-) cell count relative to negative-control wells” near 0.99, cut for the lowest 2% near 0.5. Only a selection was taken, and the lowest values are over-represented in it overall.

What follows are compounds tested on mouse p16Ink4a+/- lung fibroblasts (INKBRITE, bleomycin-injured) (assay: GFP- (p16Ink4a-) cell count relative to negative-control wells (fold of vehicle); higher = more p16Ink4a- cells surviving). Settings: 1 µM; 3 days.
With `CCC[C@@H]1C[C@@H](C(=O)N[C@H](C(C)Cl)[C@H]2O[C@H](SC)[C@H](O)[C@@H](O)[C@H]2O)N(C)C1` (stereo not given in full) [Clindamycin HCl] the GFP- was 0.865 and 1.15.
In the case of `NCC(=O)Nc1ccc(-n2nc(C(F)(F)F)cc2-c2ccc3c(ccc4ccccc43)c2)cc1`, the GFP- is reported as 1.1.
In the case of `Cc1ccc(NC(=O)c2ccc(CN3CCN(C)CC3)cc2)cc1Nc1nccc(-c2cccnc2)n1` [Imatinib, Imatinib Mesylate], the GFP- is reported as 1.04 and 0.966.
`O=C(O)c1ccccc1` [Benzoic Acid] showed a GFP- of 1.05.
Work on `COc1ccc(-c2nc(N3CCOCC3)c3sc(CN(C)c4ncc(C(=O)NO)cn4)cc3n2)cn1` [Fimepinostat] yielded a GFP- of 0.491 ± 0.025.
`COc1c2ccoc2cc2oc(=O)ccc12` [Bergapten] showed a GFP- of 1.08.
`Nc1ccccc1NC(=O)c1ccc(CNC(=O)OCc2cccnc2)cc1` [Entinostat] showed a GFP- of 0.641 ± 0.022.
`O=C(/C=C/c1ccc(CN(CCO)CCc2c[nH]c3ccccc23)cc1)NO` [Dacinostat] gave a GFP- of 0.556 ± 0.066.
`CC(=O)SCC(Cc1ccccc1)C(=O)NCC(=O)OCc1ccccc1` (stereo not drawn) [Racecadotril] was tested, and the GFP- was 0.972.
With `COc1ccc2c(c1)c(CC(=O)N1CCOCC1)c(C)n2C(=O)c1ccc(Cl)cc1` the GFP- was 1.15.
`Nc1ccccc1NC(=O)c1ccc(CNc2nccc(-c3cccnc3)n2)cc1` [Mocetinostat] was tested, and the GFP- was 0.436 ± 0.22.
With `C=CCc1ccc(O)c(-c2cc(CC=C)ccc2O)c1` [Magnolol] the GFP- was 0.993.
`Cn1c(=O)cc(N2CCC[C@@H](N)C2)n(Cc2ccccc2C#N)c1=O` [Alogliptin] was tested, and the GFP- was 0.943.
`COc1ccc(C[C@H](NC(=O)[C@H](C)NC(=O)CN2CCOCC2)C(=O)N[C@@H](Cc2ccccc2)C(=O)[C@]2(C)CO2)cc1` showed a GFP- of 0.791.
Work on `c1cnc2cc3c(cc2n1)C1CNCC3C1` [Varenicline Tartrate] yielded a GFP- of 0.907.
In the case of `CN1CCCC(n2nc(Cc3ccc(Cl)cc3)c3ccccc3c2=O)CC1` (stereo not given) [Azelastine, Azelastine Hydrochloride], the GFP- is reported as 1.
Work on `Cc1ccc(-n2sc(=O)n(Cc3ccc(F)cc3)c2=O)cc1` yielded a GFP- of 1.1.
For `Cc1[nH]c2ccccc2c1CCNCc1ccc(/C=C/C(=O)NO)cc1` [Panobinostat], the GFP- was 0.50294 ± 0.0002.
For `C[C@]12C=CC(=O)C=C1CC[C@H]1[C@@H]3C[C@@H](O)[C@](O)(C(=O)CO)[C@@]3(C)C[C@H](O)[C@@]12F` [Triamcinolone], the GFP- was 0.986.
`Cc1c(-c2ccccc2)oc2c(C(=O)OCCN3CCCCC3)cccc2c1=O` [Flavoxate] was tested, and the GFP- was 1.1.
